Inconclusive results are not listed. Calls of active or inactive are those of the source. The calls were made as follows, unless noted: active = hit-call score of the fitted dose curve at least 0.9, where 1 is the maximum; inactive = score below 0.9.
Legend:
[1] = read-out: Interleukin-8 (IL8), CXCL8 (gene 3576); assay: BSK_3C_IL8: BioMAP Diversity Plus: 3C Assay for Interleukin-8 (IL8) Biomarker Activity (AID 2283020); details: primary human endothelial cells (HUVEC); actives raise or lower the signal
In short: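 ELISA read-out of IL-8 from human umbilical vein endothelium, measured 24 h after chemical dosing. Activity is expressed relative to DMSO negative control, with both increases and decreases fitted.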

[2] = read-out: Monokine induced gamma interferon (MIG), CXCL9 (gene 4283); assay: BSK_3C_MIG: BioMAP Diversity Plus: 3C Assay for Monokine induced gamma interferon (MIG) Biomarker Activity (AID 2283021); details: primary human endothelial cells (HUVEC); actives raise or lower the signal;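 as to AC50: MIG protein level measured by immunoassay in the treated endothelial cultures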
In short: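 Read-out is ELISA detection of MIG on human umbilical vein endothelial cells, taken 24 h after dosing. Gain or loss of signal was scored relative to DMSO controls using bidirectional curve fitting.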

[3] = biological target: human Vitamin D Receptor (VDR), VDR (gene 7421) (UniProt P11473); assay: ATG_VDR_TRANS: Attagene TRANS-FACTORIAL HepG2 Assay for human Vitamin D Receptor (VDR) (AID 2283022; active = hit-call score of the fitted dose curve at least 0.9, where 1 is the maximum)
human Vitamin D Receptor (VDR), VDR (gene 7421), sequence (P11473 whole entry, looked up, the tested form may be a part): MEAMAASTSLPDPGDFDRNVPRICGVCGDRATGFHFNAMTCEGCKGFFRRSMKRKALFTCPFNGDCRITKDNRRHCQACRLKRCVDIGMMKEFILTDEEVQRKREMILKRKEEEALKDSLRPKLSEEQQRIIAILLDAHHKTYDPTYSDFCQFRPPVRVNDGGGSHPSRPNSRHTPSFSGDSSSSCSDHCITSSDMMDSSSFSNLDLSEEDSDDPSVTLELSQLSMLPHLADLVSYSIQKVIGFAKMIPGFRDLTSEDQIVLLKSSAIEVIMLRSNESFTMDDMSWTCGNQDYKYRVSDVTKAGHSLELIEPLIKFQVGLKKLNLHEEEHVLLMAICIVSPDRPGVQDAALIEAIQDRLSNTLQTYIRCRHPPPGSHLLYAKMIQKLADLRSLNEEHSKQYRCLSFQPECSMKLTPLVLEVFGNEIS
In short: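 Steps: transfect HepG2 with GAL4-UAS-driven reporter constructs; dose compounds 24 h; isolate RNA, reverse-transcribe, PCR-amplify with 6-FAM-labelled primer extension and HpaI digestion; quantify fragments by capillary electrophoresis relative to DMSO.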

[4] = BSK_3C_SRB: Viability Assessment in the BioMAP Diversity Plus: 3C Assay (AID 2283023); details: primary human endothelial cells (HUVEC);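 also: fitted both ways against DMSO so a hit may be signal rise or drop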
In short: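 Absorbance at 560 nm of sulforhodamine B-stained (0.1%) total protein served as a cytotoxicity readout in human umbilical vein endothelial cells, 24 h after chemical treatment. Signal was fitted bidirectionally relative to DMSO.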

[5] = read-out: Matrix Metallopeptidase 1 (MMP1), MMP1 (gene 4312); assay: BSK_BE3C_MMP1: BioMAP Diversity Plus: BE3C Assay for Matrix Metallopeptidase 1 (MMP1) Biomarker Activity (AID 2283024); details: primary human bronchial epithelial cells; actives raise or lower the signal
In short: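 Human bronchial epithelial cells (BE3C system) exposed to compound for 24 h; MMP1 then quantified by ELISA. Activity was fitted in both directions relative to DMSO.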

[6] = BSK_3C_Vis: BioMAP Diversity Plus: 3C Assay for Morphology Visualization (AID 2283025); details: primary human endothelial cells (HUVEC);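 also: fitted both ways so gain or loss versus DMSO counts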;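 as to AC50: light microscopy image of cell morphology used as background control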
In short: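 Chemicals were added to primary human umbilical vein endothelium, cells were incubated 24 h, and morphology was then visualized by light microscopy. Gain or loss of signal was fitted bidirectionally relative to DMSO.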

[7] = read-out: Pselectin, SELP (gene 6403); assay: BSK_4H_Pselectin: BioMAP Diversity Plus: 4H Assay for Pselectin Biomarker Activity (AID 2283026); details: primary human endothelial cells (HUVEC); actives raise or lower the signal
In short: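 ELISA read-out of P-selectin on human umbilical vein endothelium after 24 h of dosing. Values derive from bidirectional fitting relative to DMSO. Parallel SRB protein staining flagged overt cytotoxicity.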

[8] = BSK_4H_SRB: Viability Assessment in the BioMAP Diversity Plus: 4H Assay (AID 2283027); details: primary human endothelial cells (HUVEC);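 also: cells exposed to compound for 24 h before staining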;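 as to AC50: curves fitted both ways versus DMSO so AC50 may be loss or gain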
In short: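 Human umbilical vein endothelial cells, 24 h after chemical dosing; total protein measured by 0.1% sulforhodamine B staining after 10% TCA fixation, read at 560 nm. Bidirectional fitting against DMSO.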

[9] = BSK_BE3C_SRB: Viability Assessment in the BioMAP Diversity Plus: BE3C Assay (AID 2283028); details: primary human bronchial epithelial cells;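 as to AC50: fitted both ways so AC50 may mark signal gain or loss versus DMSO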
In short: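 Cells (human bronchial epithelial, primary) are treated with chemicals, and after 24 h the parallel cultures are fixed in 10% TCA. These are then stained with 0.1% SRB and read at 560 nm. Gain or loss of signal is fitted relative to DMSO.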

[10] = read-out: Thrombomodulin, THBD (gene 7056); assay: BSK_3C_Thrombomodulin: BioMAP Diversity Plus: 3C Assay for Thrombomodulin Biomarker Activity (AID 2283029); details: primary human endothelial cells (HUVEC); actives raise or lower the signal
In short: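 Read-out is ELISA of thrombomodulin on human umbilical vein endothelium 24 h after chemical dosing. Gain or loss of signal is scored relative to DMSO. Overt cytotoxicity is checked in parallel cultures by sulforhodamine B staining.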

[11] = read-out: Urokinase-type plasminogen activator receptor (uPAR), PLAUR (gene 5329); assay: BSK_4H_uPAR: BioMAP Diversity Plus: 4H Assay for Urokinase-type plasminogen activator receptor (uPAR) Biomarker Activity (AID 2283030); details: primary human endothelial cells (HUVEC); actives raise or lower the signal
In short: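 Cell-surface uPAR ELISA signal, measured 24 h after dosing human umbilical vein endothelial cells, was analyzed with bidirectional fitting relative to DMSO. Parallel SRB staining of total protein tracked overt cytotoxicity.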

[12] = read-out: Vascular endothelial growth factor receptor 2 (Homo sapiens) (UniProt P35968); assay: BSK_4H_VEGFRII: BioMAP Diversity Plus: 4H Assay for Vascular endothelial growth factor receptor 2 (VEGFR2) Biomarker Activity (AID 2283031); details: primary human endothelial cells (HUVEC); actives raise or lower the signal;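 as to AC50: cell-surface VEGFR2 protein level quantified by ELISA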
In short: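 ELISA read-out of VEGFRII in primary human umbilical vein endothelium, taken 24 h after chemical treatment. Responses are expressed relative to DMSO, with bidirectional fitting.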

[13] = read-out: Human Leukocyte Antigen - DR isotype (HLADR), HLA-DRA (gene 3122); assay: BSK_BE3C_HLADR: BioMAP Diversity Plus: BE3C Assay for Human Leukocyte Antigen - DR isotype (HLADR) Biomarker Activity (AID 2283032); details: primary human bronchial epithelial cells; actives raise or lower the signal
In short: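 ELISA read-out of HLA-DR on human lung bronchial epithelial primary cells, measured 24 h post-dosing. Both increases and decreases were scored relative to DMSO vehicle.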

[14] = read-out: Vascular cell adhesion molecule 1 (VCAM1), VCAM1 (gene 7412); assay: BSK_4H_VCAM1: BioMAP Diversity Plus: 4H Assay for Vascular cell adhesion molecule 1 (VCAM1) Biomarker Activity (AID 2283033); details: primary human endothelial cells (HUVEC); actives raise or lower the signal
In short: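 ELISA read-out of VCAM-1 on human umbilical vein endothelium 24 hours after chemical dosing; gain or loss of signal was fitted relative to DMSO, with sulforhodamine B staining of parallel cultures flagging overt cytotoxicity.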

[15] = read-out: Interferon-gamma inducible Protein 10 (IP10), CXCL10 (gene 3627); assay: BSK_BE3C_IP10: BioMAP Diversity Plus: BE3C Assay for Interferon-gamma inducible Protein 10 (IP10) Biomarker Activity (AID 2283034); details: primary human bronchial epithelial cells; actives raise or lower the signal
In short: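 Chemical is dosed onto human lung bronchial epithelial primary cells, cultures are incubated 24 h, and IP-10 is then quantified by ELISA. Gain or loss of signal is fitted in both directions relative to DMSO.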

[16] = read-out: Monokine induced gamma interferon (MIG), CXCL9 (gene 4283); assay: BSK_BE3C_MIG: BioMAP Diversity Plus: BE3C Assay for Monokine induced gamma interferon (MIG) Biomarker Activity (AID 2283035); details: primary human bronchial epithelial cells; actives raise or lower the signal
In short: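 Primary human bronchial epithelial cells treated for 24 h; MIG levels measured by ELISA, fitted bidirectionally versus DMSO. Parallel SRB total-protein staining assessed cytotoxicity.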

[17] = read-out: Transforming growth factor beta 1 (TGFb1), TGFB1 (gene 7040); assay: BSK_BE3C_TGFb1: BioMAP Diversity Plus: BE3C Assay for Transforming growth factor beta 1 (TGFb1) Biomarker Activity (AID 2283036); details: primary human bronchial epithelial cells; actives raise or lower the signal
In short: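 Primary human lung bronchial epithelial cells; compound exposure 24 h; TGF-b1 by ELISA; bidirectional fit, DMSO baseline. Parallel SRB total-protein staining for cytotoxicity.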

[18] = read-out: Plasminogen activator inhibitor-1 (PAI1), SERPINE1 (gene 5054); assay: BSK_BE3C_PAI1: BioMAP Diversity Plus: BE3C Assay for Plasminogen activator inhibitor-1 (PAI1) Biomarker Activity (AID 2283037); details: primary human bronchial epithelial cells; actives raise or lower the signal
In short: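 Primary human lung bronchial epithelial cells; chemical dosing; 24 h; PAI-1 measured by ELISA; bidirectional fit referenced to DMSO as negative control.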

[19] = read-out: urokinase plasminogen activator (uPA), PLAU (gene 5328); assay: BSK_BE3C_uPA: BioMAP Diversity Plus: BE3C Assay for urokinase plasminogen activator (uPA) Biomarker Activity (AID 2283038); details: primary human bronchial epithelial cells; actives raise or lower the signal
In short: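 Bronchial epithelial cells (human, primary); chemical 24 h; uPA by ELISA; bidirectional fit vs DMSO. SRB (0.1%, after 10% TCA fixation, 560 nm) in parallel cultures for cytotoxicity.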

[20] = read-out: Urokinase-type plasminogen activator receptor (uPAR), PLAUR (gene 5329); assay: BSK_BE3C_uPAR: BioMAP Diversity Plus: BE3C Assay for Urokinase-type plasminogen activator receptor (uPAR) Biomarker Activity (AID 2283039); details: primary human bronchial epithelial cells; actives raise or lower the signal
In short: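 Human bronchial epithelial primary cells; chemical exposure 24 h; uPAR by ELISA; bidirectional fit vs DMSO control.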

Measured: AC50

NC(=O)NN=Cc1ccc([N+](=O)[O-])o1
active: [19] 7.99 µM
inactive: all other assays above

c1ccc2c(c1)-c1cccc3c1c-2cc1ccccc13
active: [5] 0.661 µM
inactive: all other assays above

CCCCCOC(C)=O
inactive: all assays above

Cc1ccc(S(=O)(=O)NC(=O)NN2CCCCCC2)cc1
inactive: all assays above

NNC(=O)c1ccncc1
inactive: all assays above

CCOc1ccc2[nH]cc(C(=O)NCc3ccccc3)c(=O)c2n1
inactive: all assays above

CCCOc1ccc(S(=O)(=O)N2CCN(CC)CC2)cc1-c1nc2c(CC)n(Cc3ccccn3)nc2c(=O)[nH]1
inactive: all assays above

CCCCCCCCCCCCCCCCOS(=O)(=O)O
active: [9] 16.6 µM | [13] 15.1 µM | [15] 10.5 µM | [17] 16 µM | [18] 15.1 µM | [19] 15.7 µM | [20] 16.1 µM
inactive: all other assays above

NC(=O)N(O)[C@@H]1COc2cc(OCc3ccccc3)ccc21
inactive: all assays above

CCCCCCCC/C=C\CCCCCCCC(=O)OC[C@@H](O)[C@H]1OC[C@H](O)[C@H]1O
inactive: all assays above

O=S(=O)(O)c1ccc(N=Nc2c(O)ccc3cc(S(=O)(=O)O)ccc23)cc1
inactive: all assays above

C=CCc1cc(S(=O)(=O)c2ccc(O)c(CC=C)c2)ccc1O
inactive: [3] | [10]
active: [1] 12.4 µM | [2] 34.8 µM | [4] 23.8 µM | [5] 30.5 µM | [6] 37.5 µM | [7] 33.8 µM | [8] 20 µM | [9] 15.8 µM | [11] 13.9 µM | [12] 20 µM | [13] 8.38 µM | [14] 32.3 µM | [15] 13.4 µM | [16] 29.8 µM | [17] 10.5 µM | [18] 10.8 µM | [19] 23.5 µM | [20] 15.4 µM

COc1cc2c(c(OC)c1OC)-c1ccc(OC)c(=O)cc1[C@@H](NC(C)=O)CC2
active: [4] 0.148 µM | [6] 0.488 µM | [7] 0.293 µM | [8] 0.148 µM | [11] 0.148 µM | [13] 0.47 µM | [18] 0.148 µM
inactive: all other assays above

— PubChem BioAssay (EPA / NIEHS)
